# Data from PubChem BioAssay.
# Molecular target: Tumor necrosis factor receptor superfamily member 10B (Homo sapiens) (UniProt O14763)
# Assay: caspase-8 TRAIL sensitization, hit retest, confirmation, cell-based, NB7+caspase-8, with/without TRAIL, luminescence panel (AID 651596)
# Conditions: NB7 neuroblastoma + caspase-8, TRAIL sensitization, luminescence viability, with TRAIL, mean of runs, at 10 µM, stronger effect = higher value; in the data active = activity above about 50%; inactive = the rest
# Chain of Tumor necrosis factor receptor superfamily member 10B (Homo sapiens) (O14763 whole entry, looked up): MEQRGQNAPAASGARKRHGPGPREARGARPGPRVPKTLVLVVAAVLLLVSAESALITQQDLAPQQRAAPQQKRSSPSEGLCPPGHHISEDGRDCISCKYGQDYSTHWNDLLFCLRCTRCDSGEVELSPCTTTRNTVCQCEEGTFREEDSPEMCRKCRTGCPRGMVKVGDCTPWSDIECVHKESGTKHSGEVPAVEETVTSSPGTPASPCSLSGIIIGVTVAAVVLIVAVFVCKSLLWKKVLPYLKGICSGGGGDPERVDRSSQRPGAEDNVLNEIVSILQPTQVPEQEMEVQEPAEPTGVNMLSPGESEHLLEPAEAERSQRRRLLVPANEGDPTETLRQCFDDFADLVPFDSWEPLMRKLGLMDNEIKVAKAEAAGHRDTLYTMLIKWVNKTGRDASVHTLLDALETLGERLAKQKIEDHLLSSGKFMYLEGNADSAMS
row,SMILES,activity
1,CC(=O)c1cccc(NC(=O)CSc2ccc(-c3ccc4c(c3)OCO4)nn2)c1,52.1%
2,Cc1csc(NC(=O)c2ccc(OCC3CCCO3)cc2)n1 (stereo not given),54.9%
3,COc1ccc(/C(N)=N/OC(=O)c2ccc(OC)c([N+](=O)[O-])c2)cc1OC,92.1%
4,Cc1ccc(/C=N/NC(=O)c2cc(C)oc2C)cc1,45.1%
5,CCOC(=O)[C@]12Cc3c(cc(OC)c(OC)c3OC)[C@H]1N(C1CCCCC1)C(=O)c1cc(OC)ccc12,61.2%
6,Cc1ccc(C(=O)Nc2ccc3ncccc3c2)cc1,93.4%
7,O=C(Nc1ncc(Cc2ccccc2)s1)c1cccs1,74.1%
8,CSc1nc2ccc(NC(=O)c3ccccn3)cc2s1,83.2%
9,CC(C)C(=O)Nc1ccc2nn(-c3ccccc3)nc2c1,52.4%
10,Cc1cc(-c2nc3cc(F)ccc3s2)ccc1N,74.5%
11,O=C(NC1CCCCC1)C(c1cccnc1)N(C(=O)CCl)c1ccc(F)cc1 (stereo not given),99.2%
12,O=C(NCc1ccccc1)c1c(Cl)nc(Cl)c(Cl)c1Cl,99.8%
13,Cc1ccsc1/C=C/c1ccc2ccccc2n1,42.2%
14,COc1ccccc1N1CCN(Cc2ccc(O)c3ncccc23)CC1,30.2%
15,C[C@H](CO)N1C[C@H](C)[C@@H](CN(C)C(=O)NC2CCCCC2)Oc2c(NS(=O)(=O)c3ccccc3)cccc2C1=O,-8.07%
16,O=c1/c(=C/c2ccccn2)sc2nc3ccccc3n12,60%
17,O=[N+]([O-])c1ccc(/C=C/c2ccc3ccccc3n2)cc1,70.2%
18,O=C(Cn1ncc(Cl)c(Cl)c1=O)c1ccc2c(c1)OCCO2,39.7%
19,O=C(CCl)Nc1c(C(=O)Nc2ccc3c(c2)OCCO3)oc2ccccc12,93.3%
20,COc1ccc2cc(CNCCOCCOCCNCc3ccc4cc(OC)ccc4c3)ccc2c1,-7.05%

row,SMILES,activity
1,Cc1ccc2c(c1)sc(=NC(=O)c1cccs1)n2C,91.1%
2,O=C(/C=C/c1cccnc1)/C=C/c1cccnc1,91.5%
3,COCCCNc1ccn2nc(-c3ccccc3)cc2n1,50.1%
4,COc1nn(-c2ccccc2)c(=O)c(Cl)c1Cl,92.3%
5,Cc1cccc(NS(=O)(=O)c2ccc3c(c2)Cc2cc(S(=O)(=O)Nc4cccc(C)c4C)ccc2-3)c1C,72.1%
6,Oc1ccc(-c2cn3cc(C(F)(F)F)ccc3n2)cc1,89.1%
7,CC[C@H]1CN2CCc3cc(OC)c(OC)cc3C2C[C@@H]1C[C@H]1NCCc2cc(OC)c(OC)cc21 (stereo not given in full),70%
8,CCS(=O)(=O)c1ncc(Cl)c(C(=O)Nc2ccc(C)cc2)n1,78.6%
9,O=C(COc1ccccc1)Nc1cccc(-c2ccc(N3CCOCC3)nn2)c1,72.7%
10,O=C(c1ccc(CSc2nc3ccncc3[nH]2)cc1)N1CCCCCC1,85.7%
11,c1ccc2sc(NN=C3CCCCCC3)nc2c1,59.8%
12,CCOC(=O)C1=C(C)OC(=Cc2ccc(OC)cc2)C1=O,70.6%
13,Cc1ccc(-c2nc(N/N=C/c3cccc([N+](=O)[O-])c3)c3ccccc3n2)cc1,70.8%
14,CCCc1cc(=O)[nH]c(SCC(=O)Nc2sc(C(N)=O)c(C)c2C(=O)OCCOC)n1,84.6%
15,Nc1nccc(-c2cc(-c3ccc(Cl)cc3Cl)no2)n1,62.4%
16,C=C(C)CSc1nnc2n(Cc3ccccc3)c(=O)c3c4c(sc3n12)CCC4,90.4%
17,CCOC(=O)c1sc(NC(=O)c2ccc(OC(C)=O)cc2)nc1C,61.3%
18,O=C(CSC(=S)N1CCCCC1)c1ccccc1,50.8%
19,CCc1ccc(-c2cc(C(=O)N/N=C/c3c[nH]c4ccccc34)[nH]n2)cc1,41.6%
20,Cc1nc2cc(NC(=O)Nc3nccs3)ccc2n1C,63.5%

# System: not listed separately
# Assay: as above
# Conditions: NB7 neuroblastoma + caspase-8, without TRAIL, luminescence viability, without TRAIL, mean of runs, at 10 µM
row,SMILES,activity
1,CC(=O)c1cccc(NC(=O)CSc2ccc(-c3ccc4c(c3)OCO4)nn2)c1,50%
2,Cc1csc(NC(=O)c2ccc(OCC3CCCO3)cc2)n1 (stereo not given),64.9%
3,COc1ccc(/C(N)=N/OC(=O)c2ccc(OC)c([N+](=O)[O-])c2)cc1OC,84.7%
4,Cc1ccc(/C=N/NC(=O)c2cc(C)oc2C)cc1,55%
5,CCOC(=O)[C@]12Cc3c(cc(OC)c(OC)c3OC)[C@H]1N(C1CCCCC1)C(=O)c1cc(OC)ccc12,80.1%
6,Cc1ccc(C(=O)Nc2ccc3ncccc3c2)cc1,92.9%
7,O=C(Nc1ncc(Cc2ccccc2)s1)c1cccs1,75%
8,CSc1nc2ccc(NC(=O)c3ccccn3)cc2s1,80%
9,CC(C)C(=O)Nc1ccc2nn(-c3ccccc3)nc2c1,55%
10,Cc1cc(-c2nc3cc(F)ccc3s2)ccc1N,68.6%
11,O=C(NC1CCCCC1)C(c1cccnc1)N(C(=O)CCl)c1ccc(F)cc1 (stereo not given),98.8%
12,O=C(NCc1ccccc1)c1c(Cl)nc(Cl)c(Cl)c1Cl,99.9%
13,Cc1ccsc1/C=C/c1ccc2ccccc2n1,30.9%
14,COc1ccccc1N1CCN(Cc2ccc(O)c3ncccc23)CC1,76%
15,C[C@H](CO)N1C[C@H](C)[C@@H](CN(C)C(=O)NC2CCCCC2)Oc2c(NS(=O)(=O)c3ccccc3)cccc2C1=O,1.05%
16,O=c1/c(=C/c2ccccn2)sc2nc3ccccc3n12,14.9%
17,O=[N+]([O-])c1ccc(/C=C/c2ccc3ccccc3n2)cc1,68.5%
18,O=C(Cn1ncc(Cl)c(Cl)c1=O)c1ccc2c(c1)OCCO2,76%
19,O=C(CCl)Nc1c(C(=O)Nc2ccc3c(c2)OCCO3)oc2ccccc12,90.3%
20,COc1ccc2cc(CNCCOCCOCCNCc3ccc4cc(OC)ccc4c3)ccc2c1,-2.75%

row,SMILES,activity
1,Cc1ccc2c(c1)sc(=NC(=O)c1cccs1)n2C,90.7%
2,O=C(/C=C/c1cccnc1)/C=C/c1cccnc1,69.7%
3,COCCCNc1ccn2nc(-c3ccccc3)cc2n1,35.5%
4,COc1nn(-c2ccccc2)c(=O)c(Cl)c1Cl,96.3%
5,Cc1cccc(NS(=O)(=O)c2ccc3c(c2)Cc2cc(S(=O)(=O)Nc4cccc(C)c4C)ccc2-3)c1C,77.5%
6,Oc1ccc(-c2cn3cc(C(F)(F)F)ccc3n2)cc1,87.5%
7,CC[C@H]1CN2CCc3cc(OC)c(OC)cc3C2C[C@@H]1C[C@H]1NCCc2cc(OC)c(OC)cc21 (stereo not given in full),83.4%
8,CCS(=O)(=O)c1ncc(Cl)c(C(=O)Nc2ccc(C)cc2)n1,86.8%
9,O=C(COc1ccccc1)Nc1cccc(-c2ccc(N3CCOCC3)nn2)c1,77.8%
10,O=C(c1ccc(CSc2nc3ccncc3[nH]2)cc1)N1CCCCCC1,82.1%
11,c1ccc2sc(NN=C3CCCCCC3)nc2c1,46.7%
12,CCOC(=O)C1=C(C)OC(=Cc2ccc(OC)cc2)C1=O,70%
13,Cc1ccc(-c2nc(N/N=C/c3cccc([N+](=O)[O-])c3)c3ccccc3n2)cc1,63.5%
14,CCCc1cc(=O)[nH]c(SCC(=O)Nc2sc(C(N)=O)c(C)c2C(=O)OCCOC)n1,86.4%
15,Nc1nccc(-c2cc(-c3ccc(Cl)cc3Cl)no2)n1,56.9%
16,C=C(C)CSc1nnc2n(Cc3ccccc3)c(=O)c3c4c(sc3n12)CCC4,90%
17,CCOC(=O)c1sc(NC(=O)c2ccc(OC(C)=O)cc2)nc1C,57.9%
18,O=C(CSC(=S)N1CCCCC1)c1ccccc1,35.2%
19,CCc1ccc(-c2cc(C(=O)N/N=C/c3c[nH]c4ccccc34)[nH]n2)cc1,52.2%
20,Cc1nc2cc(NC(=O)Nc3nccs3)ccc2n1C,60.8%
